The list is not random: actives were taken first. Their share in the collection is about 0.89%.
CIT2-GFP yeast – modulators of CIT2-GFP expression in yeast, primary screen, S. cerevisiae, GFP fusion, multiplex flow cytometry, MLPCN library | S. cerevisiae CIT2-GFP strain, 3 h; 100 means same as DMSO wells | GFP response vs DMSO, % at 10 µM | 320,000 tested, 0.065% active | AID 2029, 2009;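 active = GFP response relative to DMSO above a set limit, near the screen mean plus 3 SD, cut at about 150% in these data; inconclusive = Fewer than 70 cells measured for a yeast strain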;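 note: ratio of well median GFP fluorescence to mean of DMSO wells on the plate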
AGP1-GFP MLPCN – modulators of AGP1-GFP expression in yeast TOR pathway, primary screen, cell-based, multiplex flow cytometry, S. cerevisiae, MLPCN library; AID 2066, 2009; 3 h; GFP as percent of DMSO wells; 320,000 tested, 0.02% active; GFP response vs DMSO, % at 10 µM;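 active = GFP response relative to DMSO above a set limit, near screen average plus 3 SD, cut at about 150% in these data; inconclusive = fewer than 70 cells counted for the yeast strain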;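 note: median GFP channel fluorescence of the gated AGP1 strain per well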
RPL19A-GFP yeast – RPL19A-GFP expression modulators in yeast, primary screen, cell-based, S. cerevisiae, multiplex flow cytometry, MLPCN; S. cerevisiae RPL19A-GFP strain, 3 h; active compounds read low; percent response vs DMSO, % at 10 µM; 330,000 tested, 0.3% active;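 active = percent response vs DMSO below 50%; inconclusive = fewer than 70 events counted for the yeast strain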;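 note: median channel GFP fluorescence of the barcoded RPL19A-GFP strain; ratio of sample median GFP to plate DMSO average so 100% = DMSO; lower means less RPL19A-GFP as with rapamycin TOR inhibition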
LAP4 TOR yeast – modulators of LAP4-GFP expression in yeast, primary screen, S. cerevisiae, multiplex flow cytometry, MLPCN library; 320,000 tested, 0.34% active; GFP response vs DMSO, % at 10 µM; 3 h; median GFP as percent of DMSO wells;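 active = GFP response vs DMSO above a set limit, about the screen mean plus 3 SD, cut at about 150% in these data; inconclusive = under 70 cell events counted for the yeast strain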
MEP2-GFP yeast – modulators of MEP2-GFP levels in yeast, primary screen, S. cerevisiae, multiplex flow cytometry, MLPCN library; S. cerevisiae MEP2-GFP strain, 3 h; 100% = DMSO control level; GFP response vs DMSO, % at 10 µM; 330,000 tested, 0.51% active; AID 2016, 2009;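 active = GFP response versus DMSO above a set limit, roughly screen mean plus 3 SD, cut at about 180% in these data; inconclusive = fewer than 70 cells counted for a yeast strain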;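 note: median GFP fluorescence of the barcode-gated MEP2-GFP cells per well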
* marks the source's active call; other numbers are inactive results; ? = inconclusive; . = no result shown; + = active, no number; [ ] = dose if it differs, or a comment.

SMILES	CIT2-GFP yeast	AGP1-GFP MLPCN	RPL19A-GFP yeast	LAP4 TOR yeast	MEP2-GFP yeast
O=C(CSCCc1ccccn1)Nc1cccnc1	?	?	40*[may fluoresce violet]	?	?
Cc1ccc(N(C(=O)CCCC(=O)Nc2ccccn2)C(C(=O)NC2CCCC2)c2ccc(O)cc2)cc1C (stereo not given)	102	110	87	139	238*
COc1ccccc1OC(C)C(=O)Nc1ccccc1C(=O)NCC1CCCO1 (stereo not given)	85	53	68	90	177*
CN(NC(=O)C(C)(C)C)c1nc(-c2ccccc2)nnc1C(F)(F)F	84	94	96	100	87
Cc1[nH]c2c(C)cccc2c1CN1CCC(CO)(Cc2ccccc2)CC1	113	109	99	102	102
CCOC(=O)Cn1c2c(c(=N)c3ccccc31)CCC2	?	.	55	98	229*[may fluoresce violet]
O=C(NC(=S)NNC(=O)c1ccco1)c1ccccc1	103	112	101	151*[may fluoresce green]	102
CC1CCCN(CCCNC(=O)C2CCN(S(=O)(=O)N3CCC4(CC3)OCCO4)CC2)C1 (stereo not given)	105	18	47*	86	120
C=CCNC(=O)c1cc2c(=O)n3cc(C)ccc3nc2nc1NCC1CCCO1 (stereo not given)	?	?	29*[may fluoresce violet]	58	179*[may fluoresce violet]
CN(C)S(=O)(=O)c1cc(NC(=O)CN2CCOCC2)ccc1Cl	210*	91	103	202*	241*
Cc1nn(Cc2ccccc2)c(C)c1C(=O)N1CCN(CC(=O)Nc2ccc(F)cc2)CC1	94	94	96	93	96
CN1CCN(CC(=O)N2CCn3c4c(c5cc(C6CCCCC6)ccc53)CCCC42)CC1 (stereo not given)	89	99	91	169*	104
COc1ccc(-c2[nH]ncc2N=Nc2ccccc2)cc1	89	80	101	151*	104
O=C(N/N=C/c1ccccc1[N+](=O)[O-])c1ccc2c(c1)OCCO2	?	33	46*[may fluoresce violet]	99	430*[may fluoresce violet]
O=C(Nc1nc(-c2ccc(S(=O)(=O)N3CCCCCC3)cc2)cs1)c1cccs1	?	22	71	89	212*[may fluoresce violet]
COc1cc(C(=O)Nc2ccccc2N2CCOCC2)ccc1OCC(=O)N1CCOCC1	97	104	97	102	101
CC(C)c1ccc(N(CC(=O)NCCSCc2ccco2)S(C)(=O)=O)cc1	89	96	94	88	98
COc1cc(NC(=O)c2csc(-c3ccncc3)n2)cc(C(=O)Nc2cccc(C(F)(F)F)c2)c1	88	82	93	129	90
CC(C)c1ccc2c(c1)C1(NN=C(c3ccccc3)S1)C(=O)N2 (stereo not given)	115	96	94	171*	109
CC(C)CCNC(=O)c1ccc(Cl)c(N)c1	91	93	90	86	82
COc1ccccc1[C@@H]1C(c2cccc(Cl)c2)=NN(c2ccccc2)[C@H]1C(=O)N1CCOC1=O	?	20	84	91	153
Cc1ccn2c(NC3CCCCC3)c(-c3cccc(-c4cccc(Cl)c4)c3)nc2c1	73	84	85	152*	96
COCc1cc(C)nc(OCC(=O)N/N=C/c2cccc(OC)c2)c1C#N	99	104	98	107	102
CC1CC1C(=O)OCc1cc(=O)n2cc(Br)ccc2n1 (stereo not given)	88	80	89	99	84
COC(=O)C1=C(N)OC2=C(C(=O)CCC2)C1c1cccnc1 (stereo not given)	86	101	96	100	98
SMILES	CIT2-GFP yeast	AGP1-GFP MLPCN	RPL19A-GFP yeast	LAP4 TOR yeast	MEP2-GFP yeast
O=C(c1ccc(N2CCCC2)c([N+](=O)[O-])c1)N1CCc2ccccc2C1	89	103	100	109	91
COCc1nnc(NC(=O)C2CCN(C(=O)c3ccco3)CC2)s1	?	19	57	113	968*[may fluoresce violet]
Cc1ccc(C)c(NC(=O)COC(=O)CCCN=C2NS(=O)(=O)c3ccccc32)c1	93	97	97	94	90
CCOc1ccc2nc(N(CCCN(C)C)C(=O)c3ccc(S(=O)(=O)N4CCc5ccccc5C4)cc3)sc2c1	99	101	106	87	102
CCN(CC)c1ccc(/C=N/NC(=O)c2cc(C)nc3ccccc23)cc1	.	.	50	.	678*[may fluoresce violet]
CCN(CC)CCN(C(=O)c1ccc2c(c1)CCCC2)c1nc2cc(OC)c(OC)cc2s1	117	129	114	154*	125
Nc1ccc(-c2nc3ccc(N)cc3s2)cc1	?	25	90	97	290*[may fluoresce violet]
Cc1ccc(CNS(=O)(=O)c2ccc(CN3C(=O)c4cccnc4C3=O)cc2)o1	?	?	27*[may fluoresce violet]	82	127
N#Cc1ccc(C(=O)N2CCN(c3ncccn3)CC2)cc1	105	105	112	100	108
CC(=O)c1cccc(NC(=O)c2ccc3c(c2)CCCC3)c1	98	99	103	101	100
COC(=O)c1cc(NC(=O)c2c(Cl)nc3sccn23)cc(C(=O)OC)c1	90	101	95	84	188*
C#CCOCCOCCOCCNc1nc(N2CCN(C(=O)CCCCCCCCCCNC(=O)[C@H]([C@@H](C)CC)n3cc(CCCCN=C(N)N)nn3)CC2)nc(N2CCN(C(=O)CCCCCCCCCCNC(=O)[C@H](CCCN=C(N)N)n3cc(C[C@@H](C)CC)nn3)CC2)n1	96	93	75	165*	106
CNC(=O)CSc1nnc(-c2cccc(S(=O)(=O)N3CCOCC3)c2)n1-c1ccc(F)cc1	103	106	101	104	106
O=C1C2C(C(=O)N1/N=C/c1cc(Br)cc([N+](=O)[O-])c1O)C1C=CC2C12CC2 (stereo not given)	?	.	50	120	193*[may fluoresce violet]
COC(=O)c1cc(OC)c(OC)cc1NC(=O)Cc1ccccc1[N+](=O)[O-]	108	106	104	101	110
O=[N+]([O-])c1ccc(O)c(/C=N/n2c(CO)nc3ccccc32)c1	96	105	103	114	103
Cc1csc(Nc2ccccc2C(F)(F)F)n1	102	24	.	103	230*
Cc1noc(NC(=O)c2ccc(Cl)cc2)c1Cl	?	?	41*[may fluoresce violet]	125	92
CCOC(=O)C(NC(=O)c1ccccc1Cl)(Nc1ccc(C(F)(F)F)cc1)C(F)(F)F (stereo not given)	101	103	104	93	104
O=C(Cn1c(-c2ccccn2)nc2ccccc21)N/N=C/c1cccnc1	96	113	100	111	99
CCOC(=O)c1c(-c2cccc(C)c2)csc1NC(=O)C1CC=CCC1C(=O)O (stereo not given)	88	94	101	95	94
CCCCn1c(-c2ccoc2C)n[nH]c1=S	110	110	107	108	111

Screens deposited in PubChem by NMMLSC.
